Records with an inconclusive call do not appear. A call without a number means that no potency is given here. Active and inactive are the calls of the source. Unless noted, calls follow the shape of the dose curve; as a rule, active = well fitted cell-killing curve with a large enough effect; inconclusive = small, poorly fitted or top-dose-only effect; inactive = flat fitted curve, though single readings scatter.

Test system in one assay: not listed separately
Description: Cell Viability - H-4-II-E (AID 543).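 Also: cells exposed to compound for 40 hours; nearly all actives have a fitted effect of over 35% in size.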 Also: potency is read from the fitted curve at half-maximal effect. To be noted: H-4-II-E rat hepatoma viability; series mostly up to 92.2 µM. The essentials:
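qHTS, rat hepatoma H-4-II-E, 1500 cells/well; 40 hr compound exposure, 37 °C; CellTiter-Glo ATP luminescence after 20 min RT; AC50 by standard Hill fit.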
Take `CCC(C)(C)c1ccc(O)cc1`: the Potency result was “inactive”.
As to `C[C@]12CCC(=O)C=C1CC[C@@H]1[C@@H]2CC[C@]2(C)C(=O)CC[C@@H]12`, the Potency is 25.1 µM (active).
For `Nc1ccccc1`, the Potency result is “inactive”.
With `CCOC(=O)CC(SP(=S)(OC)OC)C(=O)OCC` (stereo not given), the Potency entry is “inactive”.
As to `C[C@]1(O)CC[C@H]2[C@@H]3CCC4=CC(=O)CC[C@]4(C)[C@@]3(F)[C@@H](O)C[C@@]21C`, the Potency entry was “inactive”.
With `COc1cc(OC)c(OC)cc1C=O`, the Potency entry is “inactive”.
Regarding `CC(C)c1cccc(C(C)C)c1O`, the Potency result is “inactive”.
With `COC(=O)C(c1ccccc1)C1CCCCN1` (stereo not given), the Potency entry is “inactive”.
`Oc1ccc(Cl)cc1`: the Potency entry was “inactive”.
With `CC(C)NC(C)C`, the Potency result is “inactive”.
Still for that read-out and setting: under `NCCc1ccc(O)cc1` stands “inactive”.
For `O=P1(N(CCCl)CCCl)NCCCO1` (stereo not given), the Potency result is “inactive”.
`COP(=S)(OC)Oc1ccc(SC)c(C)c1`: the Potency result was “inactive”.
`CCCC(C)(COC(N)=O)COC(N)=O`: the Potency entry was “inactive”.
Regarding `Nc1ccccc1C(=O)O`, the Potency entry was “inactive”.

Test system in the next assay: not listed separately
Description: Cell Viability - SH-SY5Y (AID 544).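 Also: cells exposed to compound for 40 hours; nearly all actives have a fitted effect of over 55% in size.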 Also: potency is read from the fitted curve at half-maximal effect. To be noted: SH-SY5Y neuroblastoma cell viability; series mostly up to 92.2 µM. The essentials:
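SH-SY5Y, 1500 cells/well, 5 hr pre-incubation 37 °C; cpd 40 hr 37 °C; CellTiter-Glo 20 min RT; luminescence (ATP) read. qHTS concentration-response, Hill fit → AC50. Tamoxifen, doxorubicin as positive controls.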
Turning to `CCC(C)(C)c1ccc(O)cc1`, the Potency result is “inactive”.
As for `C[C@]12CCC(=O)C=C1CC[C@@H]1[C@@H]2CC[C@]2(C)C(=O)CC[C@@H]12`, the Potency result is “inactive”.
As for `Nc1ccccc1`, the Potency entry was “inactive”.
Consider `O=C(O)CCCc1ccc(N(CCCl)CCCl)cc1`, for which the Potency is 3.16 µM (active).
For the compound `CCOC(=O)CC(SP(=S)(OC)OC)C(=O)OCC` (stereo not given), the Potency is 12.6 µM (active).
As to `C[C@]1(O)CC[C@H]2[C@@H]3CCC4=CC(=O)CC[C@]4(C)[C@@]3(F)[C@@H](O)C[C@@]21C`, the Potency entry was “inactive”.
Regarding `COc1cc(OC)c(OC)cc1C=O`, the Potency entry was “inactive”.
Turning to `CC(C)c1cccc(C(C)C)c1O`, the Potency result was “inactive”.
Turning to `COC(=O)C(c1ccccc1)C1CCCCN1` (stereo not given), the Potency result was “inactive”.
With `Oc1ccc(Cl)cc1`, the Potency result is “inactive”.
As for `CC(C)NC(C)C`, the Potency entry is “inactive”.
In the case of `NCCc1ccc(O)cc1`, the Potency result was “inactive”.
In the case of `O=P1(N(CCCl)CCCl)NCCCO1` (stereo not given), the Potency entry is “inactive”.
With `COP(=S)(OC)Oc1ccc(SC)c(C)c1`, the Potency result was “inactive”.
With `CCCC(C)(COC(N)=O)COC(N)=O`, the Potency entry is “inactive”.
With `Nc1ccccc1C(=O)O`, the Potency entry was “inactive”.
With `Clc1ccc(C(c2ccc(Cl)cc2)C(Cl)(Cl)Cl)cc1`, the Potency entry is “inactive”.

Test system in the next assay: not listed separately
The experiment in a line: Cell Viability - Renal Proximal Tubule (AID 545).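 Also: cells exposed to compound for 40 hours; nearly all actives have a fitted effect of over 40% in size.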 The following applies: renal proximal tubule cells viability; series mostly up to 91.7 µM. The essentials: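 Cytotoxicity is scored as a concentration-dependent drop in cellular ATP in primary rat renal proximal tubule cells exposed for 40 hr. AC50 derives from Hill modelling.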
Take `CCC(C)(C)c1ccc(O)cc1`: the call was inactive.
The same measure, in the same setting: in the case of `C[C@]12CCC(=O)C=C1CC[C@@H]1[C@@H]2CC[C@]2(C)C(=O)CC[C@@H]12` it was “inactive”; in that of `Nc1ccccc1`, “inactive”.
In the case of `O=C(O)CCCc1ccc(N(CCCl)CCCl)cc1`, the result was inactive.
Same read-out and setting: in the case of `CCOC(=O)CC(SP(=S)(OC)OC)C(=O)OCC` (stereo not given) it was “inactive”; in that of `C[C@]1(O)CC[C@H]2[C@@H]3CCC4=CC(=O)CC[C@]4(C)[C@@]3(F)[C@@H](O)C[C@@]21C`, “inactive”.
As for `COc1cc(OC)c(OC)cc1C=O`, the compound was classed as inactive.
As for `CC(C)c1cccc(C(C)C)c1O`, the outcome was inactive.
As for `COC(=O)C(c1ccccc1)C1CCCCN1` (stereo not given), the result was inactive.
As to `Oc1ccc(Cl)cc1`, the call was inactive.
For the compound `CC(C)NC(C)C`, the compound was called inactive.
For `NCCc1ccc(O)cc1`, the compound was called inactive.
Regarding `O=P1(N(CCCl)CCCl)NCCCO1` (stereo not given), the compound was called inactive.
On the same count and under the same terms, in the case of `COP(=S)(OC)Oc1ccc(SC)c(C)c1` it was “inactive”; in that of `CCCC(C)(COC(N)=O)COC(N)=O`, “inactive”.
Take `Nc1ccccc1C(=O)O`: the compound was classed as inactive.
In the case of `CN1C[C@H](C(=O)N[C@]2(C)O[C@@]3(O)[C@@H]4CCCN4C(=O)[C@H](Cc4ccccc4)N3C2=O)C=C2c3cccc4[nH]cc(c34)C[C@H]21`, the outcome was inactive.
Still for that read-out and setting: in the case of `Clc1ccc(C(c2ccc(Cl)cc2)C(Cl)(Cl)Cl)cc1` it was “inactive”.

Test system in a further assay: not listed separately
The experiment in a line: Cell Viability - Mesenchymal (AID 546).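 Also: cells exposed to compound for 40 hours before reading.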 The following applies: mesenchymal cells viability, qHTS; series mostly up to 91.7 µM. In a few lines:
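CellTiter-Glo luminescence (intracellular ATP, 20 min room temperature) after 40 hr compound exposure at 37 °C of 1000 glomerulus-derived human kidney mesenchymal cells/well; AC50 values obtained by fitting qHTS concentration-response data to the Hill equation.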
A general note: Quantitative high-throughput screening tests each substance at several concentrations.
On to `CCC(C)(C)c1ccc(O)cc1`, for which the compound was classed as inactive.
With `C[C@]12CCC(=O)C=C1CC[C@@H]1[C@@H]2CC[C@]2(C)C(=O)CC[C@@H]12`, the call was inactive.
Same read-out and setting: under `Nc1ccccc1` stands “inactive”.
With `O=C(O)CCCc1ccc(N(CCCl)CCCl)cc1`, the result was inactive.
With `CCOC(=O)CC(SP(=S)(OC)OC)C(=O)OCC` (stereo not given), the result was inactive.
The same measure, in the same setting: under `C[C@]1(O)CC[C@H]2[C@@H]3CCC4=CC(=O)CC[C@]4(C)[C@@]3(F)[C@@H](O)C[C@@]21C` stands “inactive”; under `COc1cc(OC)c(OC)cc1C=O`, “inactive”.
In the case of `CC(C)c1cccc(C(C)C)c1O`, the result was inactive.
With `COC(=O)C(c1ccccc1)C1CCCCN1` (stereo not given), the compound was classed as inactive.
Regarding `Oc1ccc(Cl)cc1`, the call was inactive.
With `CC(C)NC(C)C`, the result was inactive.
Same read-out and setting: under `NCCc1ccc(O)cc1` stands “inactive”; under `O=P1(N(CCCl)CCCl)NCCCO1` (stereo not given), “inactive”; under `COP(=S)(OC)Oc1ccc(SC)c(C)c1`, “inactive”.
Turning to `CCCC(C)(COC(N)=O)COC(N)=O`, the result was inactive.
The same measure, in the same setting: under `Nc1ccccc1C(=O)O` stands “inactive”.
On the same count and under the same terms, in the case of `C[C@]12CCC(=O)C=C1CC[C@@H]1[C@@H]2CC[C@@]2(C)[C@H]1CC[C@]2(C)O` it was “inactive”.

The target in the next assay is 3',5'-cyclic-AMP phosphodiesterase 4B (Homo sapiens) (UniProt Q07343). Description: qHTS Assay for Inhibitors of PDE-IV (AID 607; active = well fitted activation curve with a large enough effect in the main read-out, with a control signal flat, not every such curve was filed as active). The following applies: HEK293 ACTOne CNG channel cells, membrane potential fluorescence; series mostly up to 22.9 µM. The essentials: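 HEK293 ACTOne cells with CNG channel (1000/well), endogenous PDE4; membrane potential dye, compounds up to 22.9 uM final. Fluorescence Ex 535/Em 590; RO 20-1724 (100 uM final) as reference.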
3',5'-cyclic-AMP phosphodiesterase 4B (Homo sapiens), sequence (Q07343 whole entry, looked up): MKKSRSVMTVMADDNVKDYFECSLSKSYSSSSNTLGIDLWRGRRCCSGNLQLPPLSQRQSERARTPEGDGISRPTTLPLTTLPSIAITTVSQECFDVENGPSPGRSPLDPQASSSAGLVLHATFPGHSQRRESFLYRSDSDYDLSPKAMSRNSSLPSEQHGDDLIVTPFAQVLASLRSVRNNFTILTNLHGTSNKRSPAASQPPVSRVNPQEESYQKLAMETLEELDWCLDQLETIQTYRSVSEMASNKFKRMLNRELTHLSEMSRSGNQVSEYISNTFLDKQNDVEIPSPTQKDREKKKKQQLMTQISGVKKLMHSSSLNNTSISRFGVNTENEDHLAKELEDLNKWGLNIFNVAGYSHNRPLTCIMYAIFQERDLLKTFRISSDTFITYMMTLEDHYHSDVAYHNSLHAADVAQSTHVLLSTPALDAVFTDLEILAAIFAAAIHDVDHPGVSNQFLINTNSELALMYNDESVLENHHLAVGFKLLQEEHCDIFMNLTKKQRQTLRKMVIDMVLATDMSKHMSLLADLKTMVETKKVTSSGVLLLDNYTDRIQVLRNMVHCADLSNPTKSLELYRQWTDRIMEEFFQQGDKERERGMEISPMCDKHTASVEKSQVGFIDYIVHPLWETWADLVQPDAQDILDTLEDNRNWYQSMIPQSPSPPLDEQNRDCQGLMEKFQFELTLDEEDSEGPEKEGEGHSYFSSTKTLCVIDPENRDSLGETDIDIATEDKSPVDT
On to `COc1ccc2c(c1)C13CCCC[C@@H]1C(C2)N(C)CC3` (stereo not given in full), for which the call was inactive.
With `O=C(O)CCCc1ccc(N(CCCl)CCCl)cc1`, the compound was called inactive.
`O=c1[nH]oc2c1CCNC2`: the call was inactive.
On the same count and under the same terms, in the case of `CCCCC/C=C\C/C=C\C/C=C\C/C=C\CCCC(=O)NCC(=O)O` it was “inactive”; in that of `COc1c2c(cc3c1OCO3)CCN(C)C2`, “inactive”; in that of `CNC(C)(C)Cc1ccccc1`, “inactive”.
Consider `CCC1(CC)C(=O)C=CNC1=O`, for which the compound was classed as inactive.
Regarding `CC(C)c1cccc(C(C)C)c1O`, the result was inactive.
With `NCCc1ccc(O)cc1`, the call was inactive.
As to `O=P1(N(CCCl)CCCl)NCCCO1` (stereo not given), the call was inactive.
As to `C=CCN1C[C@H](C)N([C@H](c2ccc(C(=O)N(CC)CC)cc2)c2cccc(OC)c2)C[C@H]1C`, the compound was classed as inactive.
Same read-out and setting: under `O=C(CCCN1CCC2(CC1)C(=O)NCN2c1ccccc1)c1ccc(F)cc1` stands “inactive”; under `O=c1oc2ccccc2c(O)c1Cc1c(O)c2ccccc2oc1=O`, “inactive”.

The values above are taken from PubChem BioAssay (NCATS).
